Assay results reported in PubChem BioAssay AID1159580 (chemical genetic matrix, 2015).
Out of some 5,500 compounds screened, about 2,000 (36%) were called active. Another 18% or so got no clear call; they are omitted. Cut-off read from the data, not from the text of the source: active = normalized growth mostly below about 0.91 (no sharp cut-off); inconclusive = no clear call, values can overlap the other calls; inactive = mostly above about 0.92. The list shows a part of the results.

Test: chemical genetic growth profiling, strain panel (AID 1159580);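 note: tested at 20 µM; growth read once vehicle control cultures reached saturation at 30 °C; 1 = growth at the plate median or of vehicle wells; lower values mean less growth of the strain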
Settings: S. cerevisiae deletion strains, growth OD

Measured: normalized growth

COC(=O)[C@]1(C)CC[C@]2(C)CC[C@]3(C)C4=CC=C5C(=CC(=O)C(O)=C5C)[C@]4(C)CC[C@@]3(C)[C@@H]2C1
active: locus YAL013W, strain DEP1, active compounds read low 0.592 | locus YAL021C, strain ccr4, active compounds read low 0.878 | locus YAL026C, strain drs2, active compounds read low 0.592 | locus YAL030W, strain snc1, active compounds read low 0.823 | locus YBL061C, strain skt5, active compounds read low 0.635 | locus YBR009C, strain hhf1, active compounds read low 0.691 | locus YBR023C, strain chs3, active compounds read low 0.595 | locus YBR229C, strain ROT2, active compounds read low 0.905 | locus YBR231C, strain swc5, active compounds read low 0.503 | locus YBR279W, strain paf1, active compounds read low 0.755 | locus YCL011C, strain gbp2, active compounds read low 0.723 | locus YCL016C, strain dcc1, active compounds read low 0.827 | locus YCL069W, strain vba3, active compounds read low 0.775 | locus YCR088W, strain abp1, active compounds read low 0.864 | locus YDL035C, strain GPR1, active compounds read low 0.703 | locus YDL074C, strain BRE1, active compounds read low 0.622 | locus YDL101C, strain DUN1, active compounds read low 0.648 | locus YDL134C, strain PPH21, active compounds read low 0.755 | locus YDL192W, strain arf1, active compounds read low 0.889 | locus YDR001C, strain nth1, active compounds read low 0.922 | locus YDR069C, strain doa4, active compounds read low 0.514 | locus YDR137W, strain rgp1, active compounds read low 0.693 | locus YDR150W, strain NUM1, active compounds read low 0.835 | locus YDR159W, strain sac3, active compounds read low 0.621 | locus YDR162C, strain NBP2, active compounds read low 0.419 | locus YDR195W, strain ref2 1.24 [resistant] | locus YDR297W, strain sur2, active compounds read low 0.646 | locus YDR318W, strain mcm21, active compounds read low 0.852 | locus YDR334W, strain swr1, active compounds read low 0.553 | locus YDR335W, strain msn5, active compounds read low 0.733 | locus YDR392W, strain spt3, active compounds read low 0.149 | locus YDR502C, strain sam2, active compounds read low 0.878 | locus YEL003W, strain gim4, active compounds read low 0.841 | locus YEL037C, strain rad23, active compounds read low 0.814 | locus YEL061C, strain CIN8 (second series), active compounds read low 0.784 | locus YEL061C, strain CIN8, active compounds read low 0.76 | locus YER015W, strain faa2, active compounds read low 0.687 | locus YER016W, strain bim1, active compounds read low 0.78 | locus YER111C, strain swi4, active compounds read low 0.573 | locus YER155C, strain BEM2 (second series), active compounds read low 0.572 | locus YER155C, strain BEM2, active compounds read low 0.846 | locus YER167W, strain BCK2, active compounds read low 0.837 | locus YFR010W, strain ubp6, active compounds read low 0.777 | locus YGL086W, strain mad1, active compounds read low 0.921 | locus YGL167C, strain pmr1, active compounds read low 0.881 | locus YGL173C, strain kem1, active compounds read low 0.439 | locus YGL227W, strain vid30, active compounds read low 0.879 | locus YGL240W, strain doc1, active compounds read low 0.874 | locus YGL248W, strain PDE1, active compounds read low 0.675 | locus YGL253W, strain hxk2, active compounds read low 0.584 | locus YGR135W, strain pre9, active compounds read low 0.843 | locus YHR013C, strain ard1, active compounds read low 0.597 | locus YHR027C, strain rpn1, active compounds read low 0.514 | locus YHR030C, strain SLT2, active compounds read low 0.736 | locus YHR129C, strain ARP1, active compounds read low 0.693 | locus YHR142W, strain chs7, active compounds read low 0.488 | locus YIL066C, strain RNR3, active compounds read low 0.523 | locus YIL073C, strain SPO22, active compounds read low 0.531 | locus YIL125W, strain kgd1, active compounds read low 0.892 | locus YJL092W, strain hpr5, active compounds read low 0.836 | locus YJL095W, strain BCK1 (second series), active compounds read low 0.615 | locus YJL095W, strain BCK1, active compounds read low 0.634 | locus YJL115W, strain asf1, active compounds read low 0.884 | locus YJL129C, strain trk1, active compounds read low 0.625 | locus YJL134W, strain LCB3, active compounds read low 0.921 | locus YJL154C, strain vps35, active compounds read low 0.907 | locus YJL164C, strain tpk1, active compounds read low 0.616 | locus YJL166W, strain qcr8, active compounds read low 0.509 | locus YJL187C, strain SWE1 (second series), active compounds read low 0.455
inactive: locus YBR021W, strain FUR4, active compounds read low 1.02 | locus YBR171W, strain sec66, active compounds read low 0.949 | locus YCL029C, strain bik1, active compounds read low 0.94 | locus YDL005C, strain med2, active compounds read low 0.956 | locus YDL040C, strain nat1, active compounds read low 0.996 | locus YDL185W, strain tfp1, active compounds read low 0.91 | locus YDR101C, strain arx1, active compounds read low 0.935 | locus YDR388W, active compounds read low 0.96 | locus YER110C, active compounds read low 0.986 | locus YGL078C, strain dbp3, active compounds read low 0.944 | locus YGR252W, strain gcn5, active compounds read low 0.932 | locus YHR079C, strain IRE1 (second series), active compounds read low 0.977 | locus YHR094C, strain hxt1, active compounds read low 0.965 | locus YHR200W, strain rpn10, active compounds read low 0.929 | locus YIR030C, strain dcg1, active compounds read low 0.961 | locus YJL168C, strain set2, active compounds read low 0.968
